Sampled rows, rich in hits. Any-hit rate of the full collection: about 20%.
HCMV antiviral – blocks human cytomegalovirus replication | HFF cells, HCMV-luciferase reporter, 72 h; stronger effect = lower value | activity change, negative = inhibition, % at 57.5 µM | 410,000 compounds, 4.5% hits | AID 1259415; in the data active = activity change below about -60%; inconclusive = no clear call, values can overlap the other calls; inactive = above about -39%
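Human foreskin fibroblasts infected with luciferase-reporter HCMV at MOI 1 PFU/cell, compounds at two doses. Luciferase measured 72 h post infection; normalized to buffer-only basal and Salinomycin (10uM) controls.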
Pf growth 48h – P. falciparum growth inhibition at 48 hours (one generation); P. falciparum luciferase growth in erythrocytes, 48 h; Potency, µM (doses to about 28.7 µM), actives largely listed as inhibitors; 310,000 compounds, 5.9% hits
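In quantitative HTS format, infected erythrocytes bearing luciferase-reporter parasites were treated for a single generation at 37 C. Luminescence after adding detection reagent served as the growth measure.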
Pf growth 96h – inhibits malaria parasite growth, 96 h; P. falciparum luciferase reporter growth, 96 h; 320,000 compounds, 6.9% hits; Potency, µM (series often up to 28.7 µM), usual class: inhibitors
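Two parasite generations (96 h, 37 C, 5% CO2) of compound exposure in infected erythrocytes (0.05% parasitemia, 2% hematocrit). Luciferase-reporter P. falciparum; decreased luminescence indicates inhibited growth, aimed at apicoplast-acting delayed death.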
CHX counter – affects cycloheximide protein synthesis inhibition readout, counter-screen; cell reporter, cycloheximide protein synthesis inhibition counterscreen; max response, %; 300,000 compounds, 12% hits; in the data active = max response mostly above about 13%, no sharp cut-off; inactive = mostly below about 14%; also: read at 38.3 µM for the half of the compounds with a filed dose
Shiga inhibitor – inhibitors of Shiga toxin in Vero cells; AID 2315; Vero cells, Shiga toxin protein synthesis inhibition reporter; inhibition, % at 38.7 µM; 290,000 compounds, 9.2% hits; in the data active = inhibition mostly above about 28%, no sharp cut-off; inactive = mostly below about 43%
Large screens that a line does not name were inactive; ! = not active in a repeat. Unless noted, calls follow the shape of the dose curve; as a rule, active = well fitted inhibition curve with a large enough effect; inconclusive = small, poorly fitted or top-dose-only effect, or another doubt; inactive = no such curve, though single readings can be large or run the other way.

COc1ccc(NC(=O)CSc2nncc3ccccc23)cc1	none
Cc1ccc(F)cc1NC(=O)/C=C/c1ccc(S(=O)(=O)N2CCOCC2)cc1	none (no result: Pf growth 48h, Pf growth 96h, CHX counter, Shiga inhibitor)
COc1ccc(-c2cc(C)no2)cc1S(=O)(=O)N1CCCN(Cc2ccccc2Cl)C1	Pf growth 48h inconclusive, Pf growth 96h 12µM
Oc1c(Br)cc(Br)cc1C=Nc1cccnc1	Pf growth 48h inconclusive
CCc1nn(CC(=O)N2CCCCC2)c(=O)c2cc3occc3n12	none (no result: Pf growth 48h, Pf growth 96h, CHX counter, Shiga inhibitor)
CCOc1ccc(S(=O)(=O)N2CCN(C(=S)NCc3ccco3)CC2)cc1	Pf growth 48h 2.9µM, Pf growth 96h 2.3µM
O=C1CCC/C1=C/Nc1ccc(Cl)cc1	Pf growth 96h inconclusive, CHX counter 30, Shiga inhibitor 72
COc1ccc(CCNC(=O)C/C(C)=N/NC(=O)C2CCCCC2)cc1OC	Pf growth 96h 8.3µM
CCOC(=O)C(C(=O)OCC)c1cc(Br)c2noc3c2c1C(=O)c1ccccc1-3	HCMV antiviral -105.9
CC(=O)N1c2ccc(S(=O)(=O)N3CCCC(C(=O)Nc4cc(C)cc(C)c4)C3)cc2CC1C (centres undefined)	none
COc1cccc(C2NC(=O)NC(O)(C(F)(F)F)C2C(=O)c2cccnc2)c1OC (centres undefined)	Pf growth 48h inconclusive (no result: Pf growth 96h)
O=C(CN1CCN(C(=O)c2ccco2)CC1)Nc1ccc2c(c1)OCCO2	CHX counter 27, Shiga inhibitor 91
C=CCNC(=O)/C=C/c1c(F)cccc1Cl	CHX counter 28.6, Shiga inhibitor 57.0
CN1CCC(=NNC(=O)C(=O)Nc2ccccc2)CC1	CHX counter 24.0, Shiga inhibitor 25.4
COc1ccc(/C(C)=N/Nc2cccc(C(=O)O)c2)cc1OC	CHX counter 104, Shiga inhibitor 187
NC(=Nc1nc(-c2ccccn2)cc2ccccc12)c1ccccn1	HCMV antiviral -101 (no result: Pf growth 48h, Pf growth 96h, CHX counter, Shiga inhibitor)
O=C1S/C(=C\c2ccc(N3CCOCC3)o2)C(=O)N1c1ccccc1	CHX counter 30.6, Shiga inhibitor 153.3
CN1CCN(S(=O)(=O)c2cccc(C(=O)N3CCN(c4ccccc4F)CC3)c2)CC1	none (no result: CHX counter, Shiga inhibitor)
CNCCc1c[nH]c2ccc(O)cc12	none (no result: Pf growth 48h, Pf growth 96h, CHX counter, Shiga inhibitor)
COc1cc2nc(N3CCN(C(=O)C4CCCO4)CC3)nc(N)c2cc1OC (centres undefined)	Pf growth 48h inconclusive
CC(C)c1cc(C(=O)N2CCCC(Nc3ccc(F)cc3)C2)nc(N)n1 (centres undefined)	none
CCCc1cc(=O)[nH]c(SCC(=O)NC(=O)c2ccccc2)n1	Pf growth 96h 0.41µM
O=C(Nc1ccccc1F)Nc1ccccc1F	CHX counter 34.6, Shiga inhibitor 72.6
CSc1nc2ccc(NC(=O)c3ccc(F)c(F)c3)cc2s1	CHX counter 39, Shiga inhibitor 41
CCc1c(C(=O)N2CCN(c3ccccc3F)CC2)[nH]c(C)c1C(C)=O	none (no result: Pf growth 48h)
CSc1nc2ccc(S(=O)(=O)N3CCOCC3)cc2s1	Pf growth 96h inconclusive
Cc1ccc(Cl)c2sc(NC(=O)C3=COCCO3)nc12	CHX counter 27.0, Shiga inhibitor 73.6
COc1cccc(C(=O)Nc2cccc(NC(=O)c3cccs3)c2)c1	Pf growth 96h inconclusive, CHX counter 10.7
CCc1nnc(NC(=O)C2Cc3ccccc3CN2S(=O)(=O)CC)s1 (centres undefined)	HCMV antiviral inconclusive
CC(C)NC(=O)CSc1nc(-c2ccccc2)cs1	CHX counter 25.9, Shiga inhibitor 88.7
O=C(COC(=O)c1ccc(Cl)c(S(=O)(=O)N2CCCCC2)c1)NCCc1ccccc1	Pf growth 48h inconclusive (no result: CHX counter, Shiga inhibitor)
Cc1ccc(Oc2nc(CN3CCOCC3)nc3sc4c(c23)CCC(C)C4)cc1 (centres undefined)	Pf growth 48h inconclusive, Pf growth 96h inconclusive
CC(C)=CCC1=C(OCC(=O)O)C(=O)c2ccccc2C1=O	Pf growth 48h 13.1µM, Pf growth 96h 2.94µM
Cn1c(CNC(=O)CSc2nc(-c3ccccc3F)nc3cc(=O)[nH]n23)nc2ccccc21	none (no result: Pf growth 48h, Pf growth 96h, CHX counter, Shiga inhibitor)
N[C@@H](Cc1ccc(N(CCCl)CCCl)cc1)C(=O)O	Pf growth 48h inconclusive, Pf growth 96h 9.5µM! (no result: CHX counter, Shiga inhibitor)
C/C(=N/NC(=O)CNS(=O)(=O)c1ccc(C)cc1)c1cccc([N+](=O)[O-])c1	Pf growth 96h inconclusive
FC(F)(F)c1nc2ccccc2nc1N/N=C/c1c(Cl)cccc1Cl	Pf growth 48h 9.28µM
Cc1nn(-c2ccccc2)c(Cl)c1/C=N/O	Pf growth 96h inconclusive
O=C(NC(NC1CCS(=O)(=O)C1)C(=O)c1cccs1)c1ccccc1 (centres undefined)	none (no result: Pf growth 96h)
O=C(CCC(=O)N1CCOc2ccccc21)NCc1cccs1	none (no result: Pf growth 48h, Pf growth 96h, CHX counter, Shiga inhibitor)
CCOc1ccc(S(=O)(=O)Nc2cccc(C(=O)NCC(c3ccco3)N3CCCC3)c2)cc1 (centres undefined)	Pf growth 48h inconclusive, Pf growth 96h inconclusive (no result: CHX counter, Shiga inhibitor)
CCn1c(COc2ccc(=O)n(-c3ccccc3)n2)nnc1SCC(=O)OC	Pf growth 48h inconclusive
COc1cc(S(=O)(=O)N2CCN(C(=O)c3cccs3)CC2)ccc1NC(C)=O	none (no result: Pf growth 48h, Pf growth 96h, CHX counter, Shiga inhibitor)
CCOC1=C2[C@@H](CN(S(=O)(=O)c3ccc(C)cc3)[C@H]2c2ccccc2F)[C@H]2C(=O)N(c3ccccc3)C(=O)[C@H]2C1	none (no result: Pf growth 48h, Pf growth 96h, CHX counter, Shiga inhibitor)
CSc1nc(N)nc2c1ncn2CC(=O)Nc1ccc(C)c(C)c1	none (no result: Pf growth 48h, Pf growth 96h, CHX counter, Shiga inhibitor)
CCOC(=O)Nc1ccc2nc(Sc3ccc(Cl)cc3)sc2c1	Pf growth 48h 9.3µM, Pf growth 96h 15µM
COc1cccc(NC(=O)c2cnc[nH]2)c1	CHX counter 33, Shiga inhibitor 41
Cc1csc(CN(C)C(=O)CC2C(=O)NCCN2Cc2ccc(F)c(F)c2)n1 (centres undefined)	Pf growth 96h 13µM
Cc1ccc(-c2noc(CSc3nnc(Cc4cccs4)n3-c3ccccc3)n2)cc1	Pf growth 96h 4.7µM
O=C(CN1CCCC1)N1c2ccccc2Sc2ccccc21	Pf growth 48h inconclusive
COc1cc(O)c(C(CCN2CCCC2)c2ccc(N(C)C)cc2)c(OC)c1 (centres undefined)	Pf growth 48h 2.94µM, Pf growth 96h 3.29µM
CCN(CC)S(=O)(=O)c1ccc(N2CCCCC2)c(NC(=O)/C=C/c2ccc(OC)c(OC)c2)c1	Pf growth 48h 9.28µM, Pf growth 96h 10.4µM
CCC(CO)Nc1ncnc2c1cnn2-c1ccc(Cl)cc1 (centres undefined)	CHX counter 40 (no result: Pf growth 48h)
CC(CN1CCOCC1)OC(=O)c1ccc2c(c1)OCCO2 (centres undefined)	CHX counter 61, Shiga inhibitor 66
CNc1cccc2c1C(=O)c1ccccc1C2=O	Pf growth 96h 2.9µM, CHX counter 16
COC(=O)[C@@H]1[C@@H](CO)[C@@H]2Cn3c(cccc3=O)[C@H]1N2S(=O)(=O)c1cccc(C)c1	none (no result: Pf growth 48h, Pf growth 96h, CHX counter, Shiga inhibitor)
NC(=O)CC[C@H](NC(=O)c1ccc(F)cc1)C(=O)N1CCN(Cc2ccc3c(c2)OCO3)CC1	HCMV antiviral -70 (no result: Pf growth 48h, Pf growth 96h, CHX counter, Shiga inhibitor)
Cc1onc(NC(=O)CSCC(=O)O)c1Br	HCMV antiviral -73
Clc1ccc(N=C2SCC3CCCCN23)cc1 (centres undefined)	CHX counter 70, Shiga inhibitor 77
COc1cccc(N=CC2=C(O)CC(C)(C)CC2=O)c1	CHX counter 12.9

Screens as filed in PubChem.
